In PubChem BioAssay AID1159580 (chemical genetic matrix, 2015):
Screen size: about 5,500 compounds; about 2,000 (36%) were called active. About 18% were inconclusive and are not listed. No stated cut-off is given here; in the data, active means normalized growth mostly below about 0.91 (no sharp cut-off); inconclusive means no clear call, values can overlap the other calls; inactive means mostly above about 0.92. The list shows a part of the results.

Assay: chemical genetic growth profiling, strain panel (AID 1159580);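 further: tested at 20 µM; growth read once vehicle control cultures reached saturation at 30 °C; 1 = growth at the plate median or of vehicle wells; lower values mean less growth of the strain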
Conditions: growth OD

Measured: normalized growth

CCCCCC(C)N (configuration not stated)
inactive: S. cerevisiae deletion strains, locus YJR075W, strain HOC1, hits give low values 1.02 | S. cerevisiae deletion strains, locus YKL009W, strain mrt4, hits give low values 0.946 | S. cerevisiae deletion strains, locus YKL068W, hits give low values 1 | S. cerevisiae deletion strains, locus YKL085W, strain MDH1 (second series), hits give low values 1.05 | S. cerevisiae deletion strains, locus YKL085W, strain MDH1, hits give low values 1.05 | S. cerevisiae deletion strains, locus YKL160W, strain elf1, hits give low values 1.03 | S. cerevisiae deletion strains, locus YKL190W, strain CNB1, hits give low values 1.02 | S. cerevisiae deletion strains, locus YKR001C, strain vps1, hits give low values 0.988 | S. cerevisiae deletion strains, locus YKR026C, strain gcn3, hits give low values 1.03 | S. cerevisiae deletion strains, locus YKR091W, strain srl3, hits give low values 1.02 | S. cerevisiae deletion strains, locus YLL001W, strain dnm1, hits give low values 1.03 | S. cerevisiae deletion strains, locus YLL026W, hits give low values 1.03 | S. cerevisiae deletion strains, locus YLL041C, strain sdh2, hits give low values 1.02 | S. cerevisiae deletion strains, locus YLR027C, strain aat2, hits give low values 1.03 | S. cerevisiae deletion strains, locus YLR039C, strain RIC1, hits give low values 1.04 | S. cerevisiae deletion strains, locus YLR058C, strain SHM2, hits give low values 1.02 | S. cerevisiae deletion strains, locus YLR102C, strain apc9, hits give low values 0.995 | S. cerevisiae deletion strains, locus YLR113W, strain HOG1, hits give low values 0.978 | S. cerevisiae deletion strains, locus YLR221C, strain rsa3, hits give low values 1.03 | S. cerevisiae deletion strains, locus YLR258W, strain gsy2, hits give low values 1.02 | S. cerevisiae deletion strains, locus YLR262C, strain YPT6 (second series), hits give low values 1.05 | S. cerevisiae deletion strains, locus YLR262C, strain YPT6, hits give low values 1.05 | S. cerevisiae deletion strains, locus YLR268W, strain sec22, hits give low values 0.972 | S. cerevisiae deletion strains, locus YLR320W, strain mms22, hits give low values 1.04 | S. cerevisiae deletion strains, locus YLR330W, strain CHS5, hits give low values 1.01 | S. cerevisiae deletion strains, locus YLR342W, strain FKS1 (second series), hits give low values 1.03 | S. cerevisiae deletion strains, locus YLR342W, strain FKS1, hits give low values 1.03 | S. cerevisiae deletion strains, locus YLR357W, strain rsc2, hits give low values 1.05 | S. cerevisiae deletion strains, locus YLR370C, strain arc18, hits give low values 1.04 | S. cerevisiae deletion strains, locus YLR371W, strain rom2, hits give low values 0.989 | S. cerevisiae deletion strains, locus YLR384C, strain iki3, hits give low values 1.02 | S. cerevisiae deletion strains, locus YLR418C, strain cdc73, hits give low values 0.994 | S. cerevisiae deletion strains, locus YML016C, strain PPZ1, hits give low values 1.01 | S. cerevisiae deletion strains, locus YML032C, strain rad52, hits give low values 0.986 | S. cerevisiae deletion strains, locus YML120C, strain ndi1, hits give low values 1.03 | S. cerevisiae deletion strains, locus YML124C, strain tub3, hits give low values 0.997 | S. cerevisiae deletion strains, locus YMR058W, strain fet3, hits give low values 1.02 | S. cerevisiae deletion strains, locus YMR078C, strain ctf18, hits give low values 0.98 | S. cerevisiae deletion strains, locus YMR125W, strain sto1, hits give low values 1.03 | S. cerevisiae deletion strains, locus YMR129W, hits give low values 1.02 | S. cerevisiae deletion strains, locus YMR205C, strain PFK2, hits give low values 1.05 | S. cerevisiae deletion strains, locus YMR223W, strain ubp8, hits give low values 1.02 | S. cerevisiae deletion strains, locus YMR231W, strain pep5, hits give low values 1.03 | S. cerevisiae deletion strains, locus YMR263W, strain SAP30, hits give low values 1.02 | S. cerevisiae deletion strains, locus YMR307W, strain GAS1, hits give low values 1.03 | S. cerevisiae deletion strains, locus YNL067W, strain RPL9B, hits give low values 1.01 | S. cerevisiae deletion strains, locus YNL071W, strain lat1, hits give low values 1.03 | S. cerevisiae deletion strains, locus YNL128W, strain TEP1, hits give low values 1.01 | S. cerevisiae deletion strains, locus YNL153C, strain GIM3, hits give low values 1.01 | S. cerevisiae deletion strains, locus YNL183C, strain NPR1, hits give low values 0.943 | S. cerevisiae deletion strains, locus YNL209W, strain ssb2, hits give low values 1.03 | S. cerevisiae deletion strains, locus YNL233W, strain BNI4, hits give low values 1.02 | S. cerevisiae deletion strains, locus YNL248C, strain rpa49, hits give low values 1.03 | S. cerevisiae deletion strains, locus YNL250W, strain rad50, hits give low values 0.994 | S. cerevisiae deletion strains, locus YNL271C, strain bni1, hits give low values 0.985 | S. cerevisiae deletion strains, locus YNL298W, strain CLA4, hits give low values 0.989 | S. cerevisiae deletion strains, locus YNL307C, strain MCK1, hits give low values 0.999 | S. cerevisiae deletion strains, locus YNL322C, strain KRE1 (second series), hits give low values 1.04 | S. cerevisiae deletion strains, locus YNL322C, strain KRE1, hits give low values 1.01 | S. cerevisiae deletion strains, locus YNR049C, strain mso1, hits give low values 1.03 | S. cerevisiae deletion strains, locus YNR052C, strain pop2, hits give low values 0.988 | S. cerevisiae deletion strains, locus YOL006C, strain TOP1, hits give low values 1.01 | S. cerevisiae deletion strains, locus YOL012C, strain htz1 1.25 | S. cerevisiae deletion strains, locus YOL147C, strain pex11, hits give low values 1 | S. cerevisiae deletion strains, locus YOR001W, strain rrp6, hits give low values 1 | S. cerevisiae deletion strains, locus YOR061W, strain CKA2, hits give low values 1.02 | S. cerevisiae deletion strains, locus YOR069W, strain VPS5, hits give low values 1.01 | S. cerevisiae deletion strains, locus YOR070C, strain gyp1, hits give low values 1.02 | S. cerevisiae deletion strains, locus YOR080W, strain dia2, hits give low values 1.04 | S. cerevisiae deletion strains, locus YOR083W, strain WHI5, hits give low values 1.02 | S. cerevisiae deletion strains, locus YOR106W, strain vam3, hits give low values 1.04 | S. cerevisiae deletion strains, locus YOR136W, strain idh2, hits give low values 0.988 | S. cerevisiae deletion strains, locus YOR144C, strain elg1, hits give low values 0.992 | S. cerevisiae deletion strains, locus YOR184W, strain ser1, hits give low values 0.982 | S. cerevisiae deletion strains, locus YOR231W, strain MKK1, hits give low values 0.997 | S. cerevisiae deletion strains, locus YOR265W, strain rbl2, hits give low values 1.02 | S. cerevisiae deletion strains, locus YOR270C, strain vph1, hits give low values 1.07 | S. cerevisiae deletion strains, locus YOR290C, strain snf2, hits give low values 1.02 | S. cerevisiae deletion strains, locus YOR316C, strain cot1, hits give low values 0.999 | S. cerevisiae deletion strains, locus YPL051W, strain arl3, hits give low values 1.01 | S. cerevisiae deletion strains, locus YPL055C, strain LGE1, hits give low values 1.03 | S. cerevisiae deletion strains, locus YPL078C, strain atp4, hits give low values 1.03 | S. cerevisiae deletion strains, locus YPL106C, strain sse1, hits give low values 1.03 | S. cerevisiae deletion strains, locus YPL240C, strain hsp82, hits give low values 1.03 | S. cerevisiae deletion strains, locus YPL241C, strain CIN2, hits give low values 1 | S. cerevisiae deletion strains, locus YPL256C, strain CLN2, hits give low values 0.992 | S. cerevisiae deletion strains, locus YPR119W, strain clb2, hits give low values 0.989 | S. cerevisiae deletion strains, locus YPR141C, strain kar3, hits give low values 0.99 | S. cerevisiae deletion strains, locus YPR163C, strain tif3, hits give low values 0.992 | S. cerevisiae deletion strains, locus YPR167C, strain met16, hits give low values 0.998 | S. cerevisiae deletion strains, strain wtn01, hits give low values 0.997 | S. cerevisiae strains, strain wild type, hits give low values 1.01
